This is a sample that favours compounds with a hit; in the whole collection about 9.3% have one here.
HCV inhibitor – blocks hepatitis C virus; Huh7.5.1 HCVcc-Cre infection, luciferase reporter, 44 h; Potency, µM (series often up to 41.8 µM), for inactives: at the top dose activity change, negative = inhibition, hits mostly inhibitors; 340,000 tested, 3.4% active; also: potency is read from the fitted curve at half-maximal effect
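Whole-lifecycle infectious HCVcc-Cre system; cells 1,000/well, compound then virus (~0.5 moi) added 4 h after plating, 44 h culture. Luciferase read 15 sec following 15 min substrate incubation, room temp.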
Vaccinia Venus – vaccinia inhibition (Venus reporter). Vaccinia virus Venus reporter expression, fluorescence. Potency, µM (doses to about 36.5 µM), without a hit: top-dose activity change, negative = inhibition, usual class: inhibitors. 330,000 tested, 0.46% active; calls by dose curve; tested in A549 cells; also: potency is read from the fitted curve at half-maximal effect; nearly all actives have a fitted effect of over 30% in size
FMDV antiviral – blocks foot and mouth disease virus | FMDV antiviral cell-based qHTS | Potency, µM (top dose mostly 57.9 µM), for inactives: top-dose activity change, negative = inhibition, usual class: inhibitors | 410,000 tested, 1.2% active | AID 1159524; calls by dose curve; tested in HEK293T cells; also: read-out not given here; potency is read from the fitted curve at half-maximal effect; nearly all actives have a fitted effect of over 45% in size
VACV mCherry inh – inhibitors of vaccinia virus infection (mCherry reporter signal); Potency, µM (top dose mostly 36.5 µM), without a hit: at the highest dose activity change, negative = inhibition, most hits filed as inhibitors; Vaccinia virus mCherry reporter infection, fluorescence; 310,000 tested, 0.63% active; calls by dose curve; tested in A549 cells; also: potency is read from the fitted curve at half-maximal effect; nearly all actives have a fitted effect of over 35% in size
HCMV inh – blocks human cytomegalovirus replication. HFF cells, HCMV-luciferase reporter, 72 h; stronger effect = lower value. activity change, negative = inhibition, % at 57.5 µM. 410,000 tested, 4.5% active. AID 1259415; in the data active = activity change below about -60%; inconclusive = no clear call, values can overlap the other calls; inactive = above about -39%
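Steps: HFFs plated, 16 h 37C; compounds added; HCMV-luciferase added to MOI 1 PFU/cell; 72 h 37C; OneGlo reagent, 5 min room temperature; luminescence read, normalized to controls.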
Sm TGR inh – blocks Schistosoma mansoni thioredoxin glutathione reductase | Potency, µM (series often up to 114 µM), for the others: at the highest dose activity change, negative = inhibition, usual class: inhibitors | Q962Y6 | 360,000 tested, 3% active | purified TGR, DTNB reduction, TNB absorbance 405 nm; also: potency is read from the fitted curve at half-maximal effect; nearly all actives have a fitted effect of over 60% in size
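Kinetic colorimetric format: TGR-catalysed, NADPH-driven DTNB reduction monitored via TNB absorbance. Enzyme dispensed at 20 nM; compound exposure 15 min at room temperature before reaction start.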
An asterisk follows results filed as active; i = inactive; u = inconclusive; x = no result shown; + = active, no number; [ ] = remark or other dose. Unless noted, calls follow the shape of the dose curve; as a rule, active = well fitted curve in the direction sought with a large enough effect; inconclusive = small, poorly fitted or top-dose-only effect, or another doubt; inactive = no such curve, though single readings can be large; an effect the other way counts as inactive or inconclusive. % is scaled to controls: 0 for no effect and ±100 for the full control effect.

SMILES | HCV inhibitor | Vaccinia Venus | FMDV antiviral | VACV mCherry inh | HCMV inh | Sm TGR inh
Cc1cccc(N2CCN(C(=O)CSCc3c(C)noc3C)CC2)c1C | 3.98µM* | -25.5% | u | -12.9% | x | 5.4%
Cc1n[nH]c(C)c1CCc1nc2c3ccccc3nc(SCC(=O)Nc3ccccc3F)n2n1 | u | u | -11.7% | u | -72.7* | -7.5%
Cc1nc(N2CCN(c3ccccn3)CC2)c2c(C)c(C(=O)Nc3ccc(F)cc3Cl)sc2n1 | u | x | 11.2µM* | x | u | -2.2%
COc1ccc(N2CCN(C(=O)c3ccccc3N(C)S(=O)(=O)c3ccc(C)cc3)CC2)cc1 | x | -21.0% | 28.8% | -11.5% | -31.6 | -19.9%
COC(=O)c1ccc2c(c1C(=O)OC)CN(S(=O)(=O)C(C)(C)C)[C@@H]2CCO | -24.2% | -11.4% | -7.7% | 14.6% | 10.0 | x
CN(C)Cc1c(C(C)(C)O)[nH]c2ccccc12 | x | x | x | x | 11.1 | x
Cc1cc(Cl)ccc1-n1c(-c2cccnc2)n[nH]c1=S | 10.4% | x | -22.3% | x | 36.3 | 9.9%
CSc1ncc(/C=C2/C(=O)NC(=O)N(C)C2=O)cn1 | 8.9% | -7.8% | -9.6% | i | -12.5 | 1.41µM*
COc1ccc(C2/C=C\CC(OCc3ccccc3)CC(=O)N2Cc2cccc(F)c2)cc1 (stereo unspecified) | -21.9% | u | -21.4% | -13.2% | 6.0 | x
CCc1cc(C)cc(OCCNC(=O)c2cncc(Br)c2)c1 | 10µM* | u | -25.5% | x | 32.1 | 9.7%
C#CCNC(=O)C1CCN(c2cc(C)nc(-c3ccccc3)n2)CC1 | -28.7% | -5.5% | 10.1% | -6.9% | -94.8* | x
CCOc1cc(CNc2ccccc2SC)ccc1O | -4.2% | x | x | x | x | 8.91µM*
Cn1cnnc1SCC(=O)Nc1ccccc1Sc1ccccc1 | 3.1% | -6.9% | 10.2% | x | -62.7* | -3.8%
COc1ccc2c(c1OC)C(=O)OC2Nc1ncc(Br)cc1Br (stereo unspecified) | 18.4% | x | -6.4% | x | -9.8 | -17.7%
COc1cc(NC2c3ccccc3C(=O)N2Cc2ccccc2)cc(OC)c1OC (stereo unspecified) | -5.9% | -7.0% | 30.6% | u | -20.6 | 11.3%
COc1ccc(C2CC(=O)Oc3cc(OC)ccc32)cc1 (stereo unspecified) | u | -15.2% | -16.8% | -14.0% | 16.2 | x
Cn1c(-c2ccccc2)cc2c3no[n+]([O-])c3ccc21 | 2.51µM* | u | 4.9% | -13.3%[1.46 µM] | -102.5* | 8.7%
CC(=O)NCCC1CCCCN1Cc1nc(Cc2cccc(C(F)(F)F)c2)no1 (stereo unspecified) | 6.0% | -2.7% | -5.5% | -2.1% | -22.3 | 1.7%
COc1ccccc1OCC(=O)Sc1ccc(C)cc1 | 12.2% | -3.3% | u | -11.5% | 21.3 | 7.08µM*
Cc1nc(N/N=C\c2ccc3c(c2)OCO3)sc1C | 12.7% | u | 22.7% | 15.8µM* | 98.3 | -1.7%
CC(=O)c1ccc(NC(=O)N2CCN(c3cccc(Cl)c3)CC2)cc1 | 12.6µM* | x | -20.1% | x | -8.1 | -7.5%
O=C(OCc1nnc(-c2ccc([N+](=O)[O-])cc2)o1)c1ccc(F)c(S(=O)(=O)N2CCOCC2)c1 | -3.7% | -3.5% | -12.6% | -5.2% | -67.1* | 0.0%
COc1cccc(CN(C)C(=O)c2ccc(OCC(=O)Nc3cccc(C(F)(F)F)c3)c(OC)c2)c1 | u | u | u | u | -86.3* | 4.4%
Cc1ccc2ccccc2[n+]1CCCS(=O)(=O)[O-] | 1.1% | 5.8% | 21.8% | 2.6% | 12.3 | 10.3%
CC(C)(C)c1ccc(S(=O)(=O)Nc2ccc(C(=O)N3CCCC3)cc2)cc1 | 0.1% | -11.4% | 44.7% | i | -27.7 | 4.6%
SMILES | HCV inhibitor | Vaccinia Venus | FMDV antiviral | VACV mCherry inh | HCMV inh | Sm TGR inh
CCn1c(CNC(=O)c2ccco2)nnc1SCC(=O)c1ccccc1 | 22.7% | -0.6% | 6.3% | -0.8% | -61.8* | -1.7%
CC(OC(=O)/C=C/c1ccc(Br)cc1)C(=O)N1CCOCC1 (stereo unspecified) | 5.6% | u | -9.3% | u | -24.2 | 7.0%
Cc1c(Cl)cccc1NC(=S)N1CCN(C(=O)c2ccco2)CC1 | -16.5% | u | -27.1% | -21.0% | -1.0 | -10.3%
CC1=CC(c2ccccc2)n2nc(NC(=O)CCC(=O)O)nc2N1 (stereo unspecified) | -1.3% | -11.1% | 35.1% | -11.9% | -32.0 | 12.6µM*
CCNC(=S)N1CCN(c2nc(-c3cccc(OC)c3)cs2)CC1 | u | x | -14.1% | x | -39.8 | 9.3%
O=C(NC(C(=O)N/N=C/c1cccc2ccccc12)c1n[nH]c(=O)c2ccccc12)c1ccccc1 (stereo unspecified) | 22.4µM* | u | -24.0% | x | -3.6 | -2.1%
CN(CC(=O)Nc1ccccc1Cl)C(=O)Cn1cc(C(F)(F)F)ccc1=O | 13.6% | x | -7.7% | x | 102.7 | 0.9%
O=C(CN1C(=O)NC2(CCCC2)C1=O)N1CCN(c2ccc(C(F)(F)F)cc2[N+](=O)[O-])CC1 | u | x | -12.7% | x | u | x
Cc1ccc(NC(=O)COC(=O)CNC(=O)c2ccc3ccccc3c2)c([N+](=O)[O-])c1 | 6.2% | -13.2% | -6.5% | i | 53.3 | -5.1%
O=C(Cc1ccc(F)cc1)N1CCN=C1SCc1ccc([N+](=O)[O-])cc1 | u | -18.3% | -19.5% | -24.5% | -68.2* | -18.2%
O=C(CCC(=O)c1ccc(F)cc1)OCc1nnc(-c2ccc([N+](=O)[O-])cc2)o1 | 15.0% | -2.5% | -15.0% | -13.9% | 0.0 | 20µM*
Cc1oc2c(cc(NS(=O)(=O)c3ccc(C(C)C)cc3)c3ccccc32)c1C(=O)OCc1ccccc1 | x | -15.4% | 13.7% | -14.9% | 61.9 | -18.4%
COc1ccc(CN2CCC(Cc3ccccc3)CC2)cc1OC | u | x | -7.3% | x | 94.9 | 26.3%
N#Cc1cccc(NC(=O)c2ccc3c(c2)N(Cc2cccc(Cl)c2)C(=O)c2ccccc2S3(=O)=O)c1 | x | -8.4%[7.34 µM] | -1.8% | -11.6%[7.34 µM] | -33.0 | 2.4%
CCc1ccc(C(=O)c2cn(Cc3ccccc3)c3cc(OC)c(OC)cc3c2=O)cc1 | x | -13.9% | -27.3% | i | -64.9* | -2.4%
O=C(Nc1ccccc1C(=O)Nc1ccccc1)c1ccccc1F | -12.0% | x | 2.7% | x | u | -1.9%
O=C(NCc1ccccc1Cl)c1ccc(NC(=O)N2CCCCc3ccccc32)cc1 | x | -13.8% | 8.0% | -5.7% | -10.9 | 1.1%
CN(C)CCNC(=O)c1cc2c(s1)-c1ccc(Cl)cc1SC2 | 11.2µM* | 3.55µM* | u | u | -99.8* | 15.3%

Screening results: PubChem BioAssay, National Center for Advancing Translational Sciences (NCATS)
